Assay in all cases: DAPPL (digital affinity profiling via proximity ligation, sequencing); 10 mM Tris-HCl pH 7.5, 50 mM NaCl, 1 mM DTT, 4% glycerol, room temperature, 30 min; GST-TFs on glutathione beads, 16-mer random dsDNA library, 0.1% formaldehyde crosslink after washing; high values mean tight binding
One assay deals with T1, FEV (Homo sapiens, UniProt Q99581 1-238).
T1 sequence: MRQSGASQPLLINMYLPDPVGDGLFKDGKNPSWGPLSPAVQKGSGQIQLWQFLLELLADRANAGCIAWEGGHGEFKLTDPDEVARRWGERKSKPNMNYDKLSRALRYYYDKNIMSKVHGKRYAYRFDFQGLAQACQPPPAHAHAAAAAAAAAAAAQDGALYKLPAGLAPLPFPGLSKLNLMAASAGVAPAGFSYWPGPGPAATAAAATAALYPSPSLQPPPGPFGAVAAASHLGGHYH
The following applies: protein: recombinant; tags: N-terminal GST; dsDNA, one strand shown. In outline: (§1)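 Binding signal is each hexamer's read frequency for a factor divided by its frequency in the tag-only sample. The factors were GST-fused human transcription factors from yeast, captured on glutathione beads, DNA-barcoded and pooled with that sample. Pools were incubated with 200 nmole of a random double-stranded 16-mer DNA library in Tris/NaCl/DTT/glycerol buffer at room temperature for 30 min, then washed, crosslinked with 0.1% formaldehyde, proximity-ligated with BsaI/T4 ligase (1 h, 37 °C), PCR-amplified and sequenced on an Illumina NextSeq500.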

The target in another assay is ETV5 (Homo sapiens, UniProt P41161 1-510). As to conditions: protein: recombinant; tags: N-terminal GST; dsDNA, one strand shown. In outline:
as §1

A further assay addresses HSF1 (Homo sapiens, UniProt Q00613 1-529). As to conditions: protein: recombinant; tags: N-terminal GST; chain copies: 3; dsDNA, one strand shown. A digest of the protocol: as §1
In a further assay the target is T2, SPIC (Homo sapiens, UniProt Q8N5J4 1-248).
T2 sequence: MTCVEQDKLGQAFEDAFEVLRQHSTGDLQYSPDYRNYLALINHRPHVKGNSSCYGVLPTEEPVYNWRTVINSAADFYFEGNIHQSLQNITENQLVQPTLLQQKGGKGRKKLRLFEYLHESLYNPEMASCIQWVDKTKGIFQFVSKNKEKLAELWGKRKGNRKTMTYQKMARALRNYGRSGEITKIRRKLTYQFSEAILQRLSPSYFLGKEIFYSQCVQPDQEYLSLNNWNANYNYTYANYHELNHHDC
The following applies: protein: recombinant; tags: N-terminal GST; dsDNA, one strand shown. In outline: as §1

In a further assay the target is ELF4 (Homo sapiens, UniProt Q99607 1-663). As to conditions: protein: recombinant; tags: N-terminal GST; dsDNA, one strand shown. A digest of the protocol:
as §1

Another assay has as its target T3, ELK4 (Homo sapiens, UniProt P28324-2 1-405).
T3 sequence: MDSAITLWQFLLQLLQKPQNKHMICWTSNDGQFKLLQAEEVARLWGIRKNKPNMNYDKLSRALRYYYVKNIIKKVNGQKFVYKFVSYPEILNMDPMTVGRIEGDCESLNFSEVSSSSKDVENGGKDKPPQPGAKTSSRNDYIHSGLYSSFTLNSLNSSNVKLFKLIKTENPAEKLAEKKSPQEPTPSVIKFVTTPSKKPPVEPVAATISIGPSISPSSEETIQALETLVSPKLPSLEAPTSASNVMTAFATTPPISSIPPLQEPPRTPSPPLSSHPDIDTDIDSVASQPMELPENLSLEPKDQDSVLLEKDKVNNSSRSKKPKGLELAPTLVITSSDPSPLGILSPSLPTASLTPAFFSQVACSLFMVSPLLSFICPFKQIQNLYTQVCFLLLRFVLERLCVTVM
The following applies: protein: recombinant; tags: N-terminal GST; dsDNA, one strand shown. In outline:
as §1

A further assay has as its target T4, ETV2 (Homo sapiens, UniProt O00321 1-342).
T4 sequence: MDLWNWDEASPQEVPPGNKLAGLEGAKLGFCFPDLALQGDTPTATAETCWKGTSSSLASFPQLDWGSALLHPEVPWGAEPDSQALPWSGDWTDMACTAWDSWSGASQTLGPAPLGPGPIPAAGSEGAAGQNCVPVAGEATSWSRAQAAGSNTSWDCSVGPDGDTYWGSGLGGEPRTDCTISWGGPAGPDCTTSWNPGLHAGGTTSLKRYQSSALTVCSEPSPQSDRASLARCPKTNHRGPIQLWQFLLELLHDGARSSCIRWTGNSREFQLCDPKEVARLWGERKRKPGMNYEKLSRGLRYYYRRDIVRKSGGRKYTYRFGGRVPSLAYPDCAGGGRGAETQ
As to conditions: protein: recombinant; tags: N-terminal GST; dsDNA, one strand shown. In outline: as §1

The next assay concerns the target T5, ELF3 (Homo sapiens, UniProt P78545 1-371).
T5 sequence: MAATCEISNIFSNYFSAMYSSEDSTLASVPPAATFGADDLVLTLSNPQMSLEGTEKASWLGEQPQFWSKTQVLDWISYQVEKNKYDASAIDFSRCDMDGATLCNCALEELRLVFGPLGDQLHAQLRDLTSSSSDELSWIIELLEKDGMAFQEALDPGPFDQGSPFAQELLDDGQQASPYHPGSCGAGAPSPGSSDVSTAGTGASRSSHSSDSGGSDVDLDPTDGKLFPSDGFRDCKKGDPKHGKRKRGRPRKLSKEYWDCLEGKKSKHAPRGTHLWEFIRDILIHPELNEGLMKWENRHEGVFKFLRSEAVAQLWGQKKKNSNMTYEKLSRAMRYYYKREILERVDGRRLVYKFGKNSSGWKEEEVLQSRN
As to conditions: protein: recombinant; tags: N-terminal GST; dsDNA, one strand shown. A digest of the protocol: as §1

Another assay addresses CRX (Homo sapiens, UniProt O43186 1-299). As to conditions: protein: recombinant; tags: N-terminal GST; dsDNA, one strand shown. A digest of the protocol: as §1
A further assay has as its target ETV1 (Homo sapiens, UniProt P50549 1-477). As to conditions: protein: recombinant; tags: N-terminal GST; dsDNA, one strand shown. In outline:
as §1

The next assay addresses T6, ERF (Homo sapiens, UniProt P50548 1-548).
T6 sequence: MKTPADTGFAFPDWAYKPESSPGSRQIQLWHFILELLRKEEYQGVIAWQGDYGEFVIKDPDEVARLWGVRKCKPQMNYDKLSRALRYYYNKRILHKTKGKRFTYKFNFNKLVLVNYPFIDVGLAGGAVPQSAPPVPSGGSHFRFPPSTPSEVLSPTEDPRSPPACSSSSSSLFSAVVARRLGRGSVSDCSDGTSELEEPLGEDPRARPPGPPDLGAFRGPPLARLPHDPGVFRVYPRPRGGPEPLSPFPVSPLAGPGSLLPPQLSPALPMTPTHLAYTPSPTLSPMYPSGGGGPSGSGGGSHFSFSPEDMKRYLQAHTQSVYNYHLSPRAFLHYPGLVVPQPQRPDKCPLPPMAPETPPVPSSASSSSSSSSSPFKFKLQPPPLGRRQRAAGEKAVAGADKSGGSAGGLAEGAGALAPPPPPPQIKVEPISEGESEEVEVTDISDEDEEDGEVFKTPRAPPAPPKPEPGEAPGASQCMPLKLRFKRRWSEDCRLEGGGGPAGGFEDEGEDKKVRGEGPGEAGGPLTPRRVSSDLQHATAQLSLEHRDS
The following applies: protein: recombinant; tags: N-terminal GST; dsDNA, one strand shown. A digest of the protocol:
as §1

The target in another assay is T7, ETV3L (Homo sapiens, UniProt Q6ZN32 1-361).
T7 sequence: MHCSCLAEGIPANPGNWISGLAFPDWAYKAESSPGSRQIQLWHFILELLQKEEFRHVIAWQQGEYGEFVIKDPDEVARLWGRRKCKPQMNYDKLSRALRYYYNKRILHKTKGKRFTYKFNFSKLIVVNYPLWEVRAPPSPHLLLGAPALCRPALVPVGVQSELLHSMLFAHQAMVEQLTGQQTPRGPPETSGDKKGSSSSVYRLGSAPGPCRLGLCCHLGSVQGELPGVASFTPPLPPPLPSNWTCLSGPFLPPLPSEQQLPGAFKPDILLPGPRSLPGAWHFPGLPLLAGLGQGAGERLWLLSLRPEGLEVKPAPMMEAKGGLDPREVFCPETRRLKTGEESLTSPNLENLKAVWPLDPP
The following applies: protein: recombinant; tags: N-terminal GST; dsDNA, one strand shown. In outline: as §1

The target of another assay is T8, ETS2 (Homo sapiens, UniProt P15036 1-469).
T8 sequence: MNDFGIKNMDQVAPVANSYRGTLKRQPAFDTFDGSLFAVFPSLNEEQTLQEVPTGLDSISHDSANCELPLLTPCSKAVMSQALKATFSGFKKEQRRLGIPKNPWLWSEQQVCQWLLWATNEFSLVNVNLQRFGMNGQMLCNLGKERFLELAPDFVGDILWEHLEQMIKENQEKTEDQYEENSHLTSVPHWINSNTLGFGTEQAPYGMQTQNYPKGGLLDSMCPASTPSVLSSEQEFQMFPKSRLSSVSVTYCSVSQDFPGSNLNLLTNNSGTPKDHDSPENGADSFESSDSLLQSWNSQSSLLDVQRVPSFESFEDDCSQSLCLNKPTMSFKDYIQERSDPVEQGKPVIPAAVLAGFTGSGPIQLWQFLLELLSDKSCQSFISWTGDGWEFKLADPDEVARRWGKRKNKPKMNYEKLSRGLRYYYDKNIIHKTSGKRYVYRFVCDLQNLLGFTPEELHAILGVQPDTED
The following applies: protein: recombinant; tags: N-terminal GST; dsDNA, one strand shown. A digest of the protocol:
as §1

The target in the next assay is T9, SPDEF (Homo sapiens, UniProt O95238 1-335).
T9 sequence: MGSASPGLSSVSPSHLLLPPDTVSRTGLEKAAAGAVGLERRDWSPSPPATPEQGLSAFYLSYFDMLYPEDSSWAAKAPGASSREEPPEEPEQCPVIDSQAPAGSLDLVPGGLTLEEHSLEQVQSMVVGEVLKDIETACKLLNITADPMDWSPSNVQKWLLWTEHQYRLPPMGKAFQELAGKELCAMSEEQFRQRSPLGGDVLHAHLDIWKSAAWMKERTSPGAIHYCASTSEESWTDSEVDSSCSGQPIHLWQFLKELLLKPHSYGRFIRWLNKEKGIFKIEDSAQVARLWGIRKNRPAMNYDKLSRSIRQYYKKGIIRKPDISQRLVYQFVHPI
The following applies: protein: recombinant; tags: N-terminal GST; dsDNA, one strand shown. A digest of the protocol: as §1

The target of the next assay is T10, ETV7 (Homo sapiens, UniProt Q9Y603 1-341).
T10 sequence: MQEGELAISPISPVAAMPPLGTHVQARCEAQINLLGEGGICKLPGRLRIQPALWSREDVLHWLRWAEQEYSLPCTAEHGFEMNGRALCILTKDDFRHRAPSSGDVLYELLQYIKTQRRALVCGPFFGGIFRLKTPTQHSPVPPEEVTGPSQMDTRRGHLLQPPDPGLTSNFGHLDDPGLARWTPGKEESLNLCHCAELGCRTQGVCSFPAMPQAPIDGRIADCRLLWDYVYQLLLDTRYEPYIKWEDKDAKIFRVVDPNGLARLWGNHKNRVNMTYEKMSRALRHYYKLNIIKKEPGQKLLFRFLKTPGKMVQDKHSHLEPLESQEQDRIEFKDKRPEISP
As to conditions: protein: recombinant; tags: N-terminal GST; dsDNA, one strand shown. In outline:
as §1

For another assay, the target named is T11, ELF5 (Homo sapiens, UniProt Q9UKW6-2 1-255).
T11 sequence: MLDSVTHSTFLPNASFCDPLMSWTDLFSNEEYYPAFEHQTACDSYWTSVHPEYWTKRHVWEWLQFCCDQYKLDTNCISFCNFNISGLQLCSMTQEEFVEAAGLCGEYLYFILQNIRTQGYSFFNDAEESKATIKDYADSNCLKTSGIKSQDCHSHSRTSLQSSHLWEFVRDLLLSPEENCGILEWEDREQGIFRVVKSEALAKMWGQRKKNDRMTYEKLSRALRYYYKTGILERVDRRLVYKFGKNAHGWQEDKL
The following applies: protein: recombinant; tags: N-terminal GST; dsDNA, one strand shown. A digest of the protocol:
as §1

Another assay addresses T12, ETV3 (Homo sapiens, UniProt P41162-2 1-143).
T12 sequence: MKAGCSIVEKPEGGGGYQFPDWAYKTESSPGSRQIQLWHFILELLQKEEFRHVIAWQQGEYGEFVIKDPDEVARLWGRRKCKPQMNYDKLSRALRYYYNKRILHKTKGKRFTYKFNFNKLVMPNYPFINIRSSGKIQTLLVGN
The following applies: protein: recombinant; tags: N-terminal GST; dsDNA, one strand shown. In outline: as §1

The next assay deals with ETV6 (Homo sapiens, UniProt P41212 1-452). As to conditions: protein: recombinant; tags: N-terminal GST; dsDNA, one strand shown. A digest of the protocol:
as §1

HSF1, sequence (Q00613 whole entry): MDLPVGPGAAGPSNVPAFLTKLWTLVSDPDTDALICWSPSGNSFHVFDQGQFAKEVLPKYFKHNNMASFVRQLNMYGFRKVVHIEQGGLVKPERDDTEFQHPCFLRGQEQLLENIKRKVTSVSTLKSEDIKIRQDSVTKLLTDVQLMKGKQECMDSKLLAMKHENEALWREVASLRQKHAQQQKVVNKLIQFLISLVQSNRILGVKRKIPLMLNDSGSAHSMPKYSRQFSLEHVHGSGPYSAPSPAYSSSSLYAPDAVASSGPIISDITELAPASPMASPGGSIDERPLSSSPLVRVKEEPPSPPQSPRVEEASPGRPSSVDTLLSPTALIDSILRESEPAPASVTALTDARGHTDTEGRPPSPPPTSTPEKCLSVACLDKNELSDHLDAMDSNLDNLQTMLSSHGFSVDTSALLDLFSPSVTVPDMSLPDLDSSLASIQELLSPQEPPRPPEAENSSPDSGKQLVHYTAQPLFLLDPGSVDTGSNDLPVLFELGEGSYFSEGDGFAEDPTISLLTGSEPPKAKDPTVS
ETV5, sequence (P41161 whole entry): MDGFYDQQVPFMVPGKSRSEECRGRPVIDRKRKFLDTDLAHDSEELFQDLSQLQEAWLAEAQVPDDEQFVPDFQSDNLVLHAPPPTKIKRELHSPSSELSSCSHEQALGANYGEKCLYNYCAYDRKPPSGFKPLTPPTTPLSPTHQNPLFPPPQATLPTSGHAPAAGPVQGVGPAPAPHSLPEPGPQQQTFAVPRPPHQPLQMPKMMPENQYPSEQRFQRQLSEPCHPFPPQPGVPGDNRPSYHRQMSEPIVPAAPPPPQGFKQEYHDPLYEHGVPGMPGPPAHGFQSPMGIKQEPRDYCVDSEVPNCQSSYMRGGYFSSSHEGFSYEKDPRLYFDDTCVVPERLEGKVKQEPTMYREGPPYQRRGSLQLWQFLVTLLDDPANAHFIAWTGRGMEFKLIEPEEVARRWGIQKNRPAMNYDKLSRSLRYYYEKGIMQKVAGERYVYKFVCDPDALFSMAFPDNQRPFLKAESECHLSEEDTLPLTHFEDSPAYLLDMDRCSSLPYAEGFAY
ETV6, sequence (P41212 whole entry): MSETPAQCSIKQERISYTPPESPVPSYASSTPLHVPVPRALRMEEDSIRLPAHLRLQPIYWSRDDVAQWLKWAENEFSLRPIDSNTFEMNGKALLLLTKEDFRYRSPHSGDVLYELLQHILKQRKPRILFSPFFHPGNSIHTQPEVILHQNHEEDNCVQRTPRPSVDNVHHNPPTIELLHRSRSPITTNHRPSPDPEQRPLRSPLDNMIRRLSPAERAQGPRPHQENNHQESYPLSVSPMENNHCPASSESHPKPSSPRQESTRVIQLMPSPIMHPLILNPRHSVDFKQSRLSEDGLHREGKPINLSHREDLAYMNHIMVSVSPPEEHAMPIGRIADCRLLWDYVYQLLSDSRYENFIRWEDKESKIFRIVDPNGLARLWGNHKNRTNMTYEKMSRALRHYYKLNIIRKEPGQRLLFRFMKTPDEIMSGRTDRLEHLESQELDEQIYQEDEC
ELF4, sequence (Q99607 whole entry): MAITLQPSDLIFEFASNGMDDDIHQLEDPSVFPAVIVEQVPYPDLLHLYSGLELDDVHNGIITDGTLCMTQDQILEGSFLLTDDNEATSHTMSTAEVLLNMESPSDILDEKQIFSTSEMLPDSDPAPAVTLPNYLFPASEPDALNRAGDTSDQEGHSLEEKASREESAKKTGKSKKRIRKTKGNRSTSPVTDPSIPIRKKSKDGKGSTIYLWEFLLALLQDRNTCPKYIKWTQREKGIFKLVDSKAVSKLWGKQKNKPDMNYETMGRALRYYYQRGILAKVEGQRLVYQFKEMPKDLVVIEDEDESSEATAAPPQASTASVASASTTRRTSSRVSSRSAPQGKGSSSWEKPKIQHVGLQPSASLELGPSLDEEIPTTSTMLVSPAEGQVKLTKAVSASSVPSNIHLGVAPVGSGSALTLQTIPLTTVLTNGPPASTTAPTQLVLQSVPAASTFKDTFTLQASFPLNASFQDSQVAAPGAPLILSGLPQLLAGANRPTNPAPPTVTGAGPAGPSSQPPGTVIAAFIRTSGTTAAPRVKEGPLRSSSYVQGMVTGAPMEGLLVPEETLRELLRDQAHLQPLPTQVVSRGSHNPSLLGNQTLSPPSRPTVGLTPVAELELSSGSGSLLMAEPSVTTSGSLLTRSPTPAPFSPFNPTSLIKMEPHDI
CRX, sequence (O43186 whole entry): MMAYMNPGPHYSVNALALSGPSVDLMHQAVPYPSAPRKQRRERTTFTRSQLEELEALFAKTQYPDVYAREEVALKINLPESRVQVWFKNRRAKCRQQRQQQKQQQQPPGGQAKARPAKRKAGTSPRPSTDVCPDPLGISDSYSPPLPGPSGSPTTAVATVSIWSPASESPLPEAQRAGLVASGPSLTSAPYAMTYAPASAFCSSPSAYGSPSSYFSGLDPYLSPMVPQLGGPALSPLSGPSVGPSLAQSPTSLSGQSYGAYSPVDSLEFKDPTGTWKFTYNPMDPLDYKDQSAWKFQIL
ETV1, sequence (P50549 whole entry): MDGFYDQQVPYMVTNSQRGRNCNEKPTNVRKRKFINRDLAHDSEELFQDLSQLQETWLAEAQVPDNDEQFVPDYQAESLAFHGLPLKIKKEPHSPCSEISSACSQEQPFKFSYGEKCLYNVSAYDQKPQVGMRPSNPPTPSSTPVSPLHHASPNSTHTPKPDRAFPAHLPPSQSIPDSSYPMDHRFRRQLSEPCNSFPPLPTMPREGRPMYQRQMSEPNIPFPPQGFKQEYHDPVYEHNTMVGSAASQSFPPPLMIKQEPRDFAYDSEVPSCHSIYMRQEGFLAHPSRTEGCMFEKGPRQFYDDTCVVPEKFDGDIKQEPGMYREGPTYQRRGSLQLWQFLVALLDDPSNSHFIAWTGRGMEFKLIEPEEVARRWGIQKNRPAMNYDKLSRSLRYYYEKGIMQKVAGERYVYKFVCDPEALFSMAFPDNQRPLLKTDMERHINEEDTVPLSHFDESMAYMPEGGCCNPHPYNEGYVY

For CTGGTA, the binding signal with FEV is 1.23 fold enrichment (6-mer frequency, TF over GST control); with ETV5 it was 1.25 fold enrichment (6-mer frequency, TF over GST control); with HSF1 it was 1.75 fold enrichment (6-mer frequency, TF over GST control); in the assay with SPIC, 1.28 fold enrichment (6-mer frequency, TF over GST control); with ELF4 it was 1.4 fold enrichment (6-mer frequency, TF over GST control); with ELK4, 1.29 fold enrichment (6-mer frequency, TF over GST control). Moreover, the binding signal was 1.41 fold enrichment (6-mer frequency, TF over GST control) with ETV2; 1.2 fold enrichment (6-mer frequency, TF over GST control) in the assay with ELF3; 1.38 fold enrichment (6-mer frequency, TF over GST control) with CRX; 1.24 fold enrichment (6-mer frequency, TF over GST control) in the assay with ETV1; 1.28 fold enrichment (6-mer frequency, TF over GST control) with ERF; 1.34 fold enrichment (6-mer frequency, TF over GST control) with ETV3L. In addition, the binding signal with ETS2 was 1.32 fold enrichment (6-mer frequency, TF over GST control); with SPDEF it was 1.4 fold enrichment (6-mer frequency, TF over GST control); with ETV7, 1.4 fold enrichment (6-mer frequency, TF over GST control); in the assay with ELF5, 1.35 fold enrichment (6-mer frequency, TF over GST control); with ETV3, 1.29 fold enrichment (6-mer frequency, TF over GST control); with ETV6, 1.29 fold enrichment (6-mer frequency, TF over GST control).
